A selection: hits, their analogues and other compounds. The true share with any hit is near 0.52%.
GCN5L2 inh-1: inhibitors of human GCN5L2 histone acetyltransferase | GCN5L2 HAT assay, ThioGlo1 CoA-SH fluorescence | Potency, µM (series often up to 58.9 µM), inactives show top-dose activity change, negative = inhibition, hits mostly inhibitors | Q92830 | AID 504327 | 0.21% of 390,000 active; also: potency is read from the fitted curve at half-maximal effect; % is scaled to controls: 0 for no effect and ±100 for the full control effect
Target sequence (Q92830 whole entry, looked up): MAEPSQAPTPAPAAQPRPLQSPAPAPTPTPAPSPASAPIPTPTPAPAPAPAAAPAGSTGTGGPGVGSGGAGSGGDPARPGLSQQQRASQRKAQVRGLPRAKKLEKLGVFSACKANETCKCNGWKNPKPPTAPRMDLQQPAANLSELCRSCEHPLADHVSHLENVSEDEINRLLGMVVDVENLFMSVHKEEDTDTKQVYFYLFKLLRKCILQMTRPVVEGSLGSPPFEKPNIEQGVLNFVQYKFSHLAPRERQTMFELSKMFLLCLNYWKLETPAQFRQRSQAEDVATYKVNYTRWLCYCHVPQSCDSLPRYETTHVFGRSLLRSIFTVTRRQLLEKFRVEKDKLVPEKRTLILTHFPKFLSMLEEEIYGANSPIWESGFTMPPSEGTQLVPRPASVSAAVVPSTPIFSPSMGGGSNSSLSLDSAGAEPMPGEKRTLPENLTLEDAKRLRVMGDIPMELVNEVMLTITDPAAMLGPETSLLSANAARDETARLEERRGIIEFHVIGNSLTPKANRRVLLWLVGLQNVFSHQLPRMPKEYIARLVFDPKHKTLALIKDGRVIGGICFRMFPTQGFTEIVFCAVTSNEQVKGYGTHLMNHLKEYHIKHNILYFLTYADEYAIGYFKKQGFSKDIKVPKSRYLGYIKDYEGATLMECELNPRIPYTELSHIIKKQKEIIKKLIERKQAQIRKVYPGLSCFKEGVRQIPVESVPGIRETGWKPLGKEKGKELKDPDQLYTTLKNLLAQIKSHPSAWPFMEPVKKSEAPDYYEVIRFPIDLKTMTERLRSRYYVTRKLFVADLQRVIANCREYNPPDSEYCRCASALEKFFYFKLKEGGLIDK
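GCN5L2 (20 nM) in 50mM HEPES pH 7.5, 0.1mM EDTA, 0.01% Tween-20 preincubated 15 min with compounds at room temperature. Reaction started with H3(1-25) 75uM, acetyl-CoA 70uM, ThioGlo1 50uM; CoA-thiol fluorescence (Ex340/Em540) read at 0 and 20 min.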
GLS inh: inhibitors of human glutaminase (GLS); O94925; GLS enzymatic activity, qHTS titration; Potency, µM (highest dose often 45.5 µM), without a hit: at the top dose activity change, negative = inhibition, actives largely listed as inhibitors; 0.21% of 410,000 active; AID 624170; also: potency is read from the fitted curve at half-maximal effect; % is scaled to controls: 0 for no effect and ±100 for the full control effect
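Coupled fluorescence readout: glutamate oxidase/HRP/Amplex Red detect glutamate formed by hKGA from L-glutamine (1 mM solution added). Buffer 45 mM KH2PO4 pH 8.2, 0.02% Tween-20; reads at t0 and 30 min RT.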
USP2a inh: blocks human ubiquitin-specific protease USP2a | USP2 core, Ub-CHOP2 coupled fluorogenic reporter, 485/531 | Potency, µM (doses to about 38.3 µM), without a hit: at the top dose activity change, negative = inhibition, actives largely listed as inhibitors | 0.01% of 330,000 active;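 also: potency is read from the fitted curve at half-maximal effect; plate controls were DMSO wells for no effect and full inhibition by NEM control for full effect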
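USP2 core (10nM final) preincubated 30min RT with compound in 20mM Tris-HCl pH 8.0, 2mM CaCl2, 2mM beta-mercaptoethanol, 0.05% CHAPS; 25nM Ub-CHOP2 plus 25nM reporter substrate added, fluorescence (Ex485/Em531) read after 60min.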
Tb PGK inh: inhibitors of T. brucei phosphoglycerate kinase | Potency, µM (highest dose often 57.5 µM), inactives show at the highest dose activity change, negative = inhibition, most hits filed as inhibitors | 0.043% of 380,000 active | AID 602233 | PGK/GAPDH coupled, Kinase-Glo luminescence, 60 min | P07378; also: potency is read from the fitted curve at half-maximal effect; % is scaled to controls: 0 for no effect and ±100 for the full control effect; nearly all actives have a fitted effect of over 60% in size
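Recombinant glycosomal PGK reaction used 1,3-bisphosphoglycerate generated in-well by GAPDH (100nM final) in 100mM TEA pH 7.6, 5mM MgCl2, 0.01% Tween-20. After 60 minutes at room temperature, ATP was read by Kinase-Glo Plus luminescence end-point.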
Tb PFK inh: T. brucei PFK enzyme inhibition; O15648; T. brucei PFK, ADP-Glo luminescence; Potency, µM (top dose mostly 57.5 µM), for the others: at the highest dose activity, negative = inhibition, hits mostly inhibitors; 0.17% of 330,000 active; AID 485367;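 also: potency is read from the fitted curve at half-maximal effect; 0% = uninhibited 1x PFK enzyme wells and -100% = no-enzyme wells; nearly all actives have a fitted effect of over 60% in size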
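ADP-Glo luminescence quantified ADP after 45 min at room temperature, with 1.25 nM T. brucei PFK, 0.1 mM ATP and 0.5 mM fructose-6-phosphate in pH 8.0 TEA buffer. qHTS titrations up to 57 µM; curves classified by quality.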
GCN5L2 inh-2: confirmation of human GCN5L2 histone acetyltransferase inhibitors | shares compounds with GCN5L2 inh-1 | GCN5L2 HAT, ThioGlo1 CoA fluorescence, 20 min | Potency, µM, most hits filed as inhibitors | 70% of 140 active | AID 588347
* hit, by the source's call; i = inactive; ? = inconclusive; / = no result shown; [ ] = dose if it differs, or a comment. Calls follow the shape of the dose curve; as a rule, active = well fitted curve in the direction sought with a large enough effect; inconclusive = small, poorly fitted or top-dose-only effect, or another doubt; inactive = no such curve, though single readings can be large; an effect the other way counts as inactive or inconclusive.

SMILES	GCN5L2 inh-1	GLS inh	USP2a inh	Tb PGK inh	Tb PFK inh	GCN5L2 inh-2
C=CCn1c(SCC(=O)Nc2cc(Cl)ccc2C(=O)O)nc2sc(C)c(C)c2c1=O	32µM*	?	0%	-1%	-6%	?
O=C(c1cc(-c2ccc(F)cc2)nc2ccccc12)N1CCC1	-2%	-2%	-2%	-10%	6%	/
CCc1ccc(S(=O)(=O)/N=C2/C=C(Sc3ncn[nH]3)C(=O)c3ccccc32)cc1	32µM*	8%	1%	?	-28%	4.6*
CC[C@]1(O)C[C@H]2CN(CCC3=c4ccccc4=N[C]3[C@@](C(=O)OC)(c3cc4c(cc3OC)N(C)[C@H]3[C@@](O)(C(N)=O)[C@H](O)[C@]5(CC)C=CCN6CC[C@]43[C@@H]65)C2)C1	/	15%	/	/	/	/
Cc1cccc(C)c1NC(=O)CSc1nnc(-c2ccco2)c(-c2ccco2)n1	13µM*	142%	-21%	?	?	?
O=C(CSc1nnc(-c2ccco2)c(-c2ccco2)n1)Nc1ccccc1	?	-5%	-1%	?	?	26*
CCCCCC1NC(=O)NC1CCCCCC(=O)O (stereo not drawn)	-1%	-4%	3%	16%	-4%	/
CCOc1ccccc1CNC(=O)C1CCN(Cc2cc3ccccc3n2Cc2ccccc2)CC1	-6%	5%	/	-9%	/	/
COc1c(C)cc(S(=O)(=O)Nc2cccc(-c3ccc(N4CCOCC4)nn3)c2)c(C)c1C	-11%	-7%	/	-17%	/	/
Oc1ccc(-c2csc(-c3ccccc3)n2)cc1O	-15%	?	-2%	/	-13%	/
CC(C)(C)c1cc(-c2csc(Nc3ccccc3)[n+]2Cc2ccc(C(=O)O)cc2)cc(C(C)(C)C)c1O	22µM*	-15%	1%	-17%	2%	18*
COc1ccc2cc(-c3cc(C(=O)O)c4ccccc4n3)ccc2c1	?	18%	1%	9%	3%	?
CSc1ccc(/C=N/Nc2cccc(C(=O)O)c2)cc1	?	27%	-10%	?	-13%	?
O=C(Nc1ccc2[nH]c(=S)sc2c1)c1ccccc1	1%	?	-7%	-3%	-3%	/
CCOc1ccc(C2NC(=O)NC(c3ccccc3)=C2C(C)=O)cc1OC (stereo not drawn)	2%	2%	0%	i	-4%	/
O=C(Nc1cccc(C(F)(F)F)c1)c1ccc2nc(-c3ccco3)c(-c3ccco3)nc2c1	?	?	-6%	?	-17%	18*
CCc1ccc(-c2cn3c(n2)sc2cc(C(=O)NCCc4ccc(OC)cc4OC)ccc23)cc1	-4%	-5%	/	-3%	/	/
Cc1c2cnn(CC(=O)Nc3c(F)c(F)cc(F)c3F)c(=O)c2c(C)n1Cc1ccccc1F	13µM*	4%	2%	-22%	21%	20*
CC(C)CC(=O)Nc1ccc(-c2cn3cccnc3n2)cc1	?	-4%	3%	0%	2%	/
COc1ccc(-c2nn(-c3ccccc3)cc2/C=N/NC(=O)c2ccc(Br)o2)cc1	25µM*	-8%	0%	-2%	9%	9.1*
N#Cc1c(-c2ccccc2)nc(SCc2cccc(Cl)c2)[nH]c1=O	?	-19%	-14%	-16%	-7%	18*
CSc1nc(N2CCN(CCO)CC2)c2sc3nc(-c4ccco4)c4c(c3c2n1)CCC4	-4%	/	1%	/	2%	/
COc1ccc(NC(=O)CSC2=Nc3ccccc3C3=NC(CC(=O)NCc4ccc(F)cc4)C(=O)N23)cc1 (stereo not drawn)	-4%	-3%	/	-4%	/	/
O=C(N/N=C/c1ccc(-c2ccc(S(=O)(=O)Nc3ncccn3)cc2)o1)c1cc2ccccc2cc1O	?	?	?	?	-7%	?
CCN(CC)Cc1c(O)ccc2c(=O)c(Oc3ccccc3OC)coc12	?	-8%	-2%	-6%	11%	?
SMILES	GCN5L2 inh-1	GLS inh	USP2a inh	Tb PGK inh	Tb PFK inh	GCN5L2 inh-2
Cc1ccc(-n2nc(C(=O)Nc3cccc(C#N)c3)c3c4ccccc4n(C)c3c2=O)cc1	2%	-7%	/	/	/	/
CCOc1cc(/C=C2\C(=O)N(c3nc(-c4ccc(Br)cc4)cs3)N=C2c2ccccc2)ccc1O	?	8%	?	-10%	1%	5.1*
COc1cc2[nH]c(=O)n(CCCCCC(=O)NCCc3ccccc3)c(=O)c2cc1OC	-5%	-4%	/	i	/	/
COc1ccc(-c2c(N)nnc3c2[nH]c2ccccc23)cc1OC	-17%	0%	0%	2%	5%	/
CC(=O)c1cccc(NC(=O)Cc2ccc(NC(=O)N3CCCCc4ccccc43)cc2)c1	-13%	4%	/	-3%	/	/
C=CCc1cccc2cc(C(=O)Nc3ccccc3C(=O)O)c(=O)oc12	?	0%	6%	2%	5%	?
CC/C=C\C/C=C\C/C=C\CCCCCCCCCCCC(=O)O	11%	/	/	/	/	/
CCN(CC)c1ccc2cc(NC(=O)CCC(=O)O)c(=O)oc2c1	20µM*	60%	26%	/	0%	32*
O=C(Nc1ccc2nc(-c3ccco3)c(-c3ccco3)nc2c1)NC1CC1	8.9µM*	86%	1%	?	-3%	20*
CC(C)(O)C1Cc2cc(/C=C/C(=O)O)c(O)cc2O1 (stereo not drawn)	10µM*	3%	3%	i	-26%	9.1*
CN=c1nc(-c2ccccc2)n(-c2ccccc2)s1	2.2µM*	?	1%	-2%	-7%	2.6*
CCCC(=O)Nc1ccc(-c2cn3cccnc3n2)cc1	32µM*	0%	-2%	0%	4%	20*
O=C(O)CSc1cc(C(=O)c2ccccc2O)cn2c(=O)c3c(-c4ccccc4)csc3nc12	25µM*	-22%	-3%	?	-1%	26*
CC(C)=CCOc1ccc(/C=C/C(=O)c2ccc(OCC=C(C)C)cc2OCC(=O)O)cc1	10µM*	-1%	/	/	/	/
COc1cc(C)c2c(c1C=O)Oc1c(c(C)c(O)c3c1C(O)OC3=O)OC2=O (stereo not drawn)	-24%	-5%	-6%	?	-29%	/
CCOc1ccc2nc(N3CCCC(C(=O)Nc4cc(Cl)c(OC)cc4OC)C3)sc2c1 (stereo not drawn)	-11%	-2%	/	4%	/	/
N[C@@H](C(=O)N[C@H]1C(=O)N2C(C(=O)O)=C(Cl)CC[C@H]12)c1ccccc1	/	1%	/	/	/	/
O=C(Cc1ccccc1)NNC(=O)Nc1ccc(Cl)c(Cl)c1	-2%	-1%	3%	-4%	0%	/
c1ccc2sc(SN3CCOCC3)nc2c1	?	2%	0%	-5%	0%	14*
CC(C)(C)c1ccc(OCC(=O)Nc2ccc(C(=O)Nc3ccccc3C(=O)O)cc2)cc1	32µM*	-6%	-2%	-7%	-9%	23*
